Among the data in PubChem BioAssay (EPA / NIEHS) are outcome and AC50 values, retold here.

Test [1] has as its target T1, Estrogen receptor (Homo sapiens) + Estrogen receptor beta (Homo sapiens) (UniProt P03372+Q92731). Description: OT_ER_ERaERb_0480: Odyssey Thera (OT) 8-hour HEK293T Protein-Complementation Assay for Estrogen Receptor-alpha/-beta Heterodimer (AID 2283352). Summed up: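 Compound added to HEK293T cells carrying split-reporter-tagged ER-alpha and ER-beta LBDs, incubated 8 hours, then imaged by laser scanning cytometer. Signal rise in nucleus, or nucleus and cytoplasm, over vehicle was fitted in the positive direction.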

Test [2] has as its target T1, Estrogen receptor (Homo sapiens) + Estrogen receptor beta (Homo sapiens). Description: OT_ER_ERaERb_1440: Odyssey Thera (OT) 24-hour HEK293T Protein-Complementation Assay for Estrogen Receptor-alpha/-beta Homodimer (AID 2283356).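 Note: heteromer of ER alpha and ER beta binding domains; hits raise reporter fluorescence and both agonists and antagonists give an increase.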 The method, boiled down: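 Stable HEK293T PCA line, ERα LBD 310-547 + ERβ LBD 263-489 fused to reporter fragments; 24 h treatment; fluorescence read by laser scanning cytometry; positive fitting direction relative to DMSO.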

For test [3], the target named is Estrogen receptor beta (Homo sapiens) (UniProt Q92731). Description: OT_ER_ERbERb_0480: Odyssey Thera (OT) 8-hour HEK293T Protein-Complementation Assay for Estrogen Receptor-beta/-beta Homodimer (AID 2283357).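 Note: active means signal gain over DMSO baseline.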 The method, boiled down: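 Fluorescence gain from complemented reporter fragments on ER-beta LBD homodimer in HEK293T was quantified against DMSO controls after 8 h treatment, fixation in 4% formaldehyde and Draq5 staining.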

The target in test [4] is Androgen Receptor/SRC-1 Co-activator, AR (gene 367) (UniProt P10275). Description: OT_AR_ARSRC1_0960: Odyssey Thera (OT) 16-hour HEK293T Protein-Complementation Assay for Androgen Receptor/SRC-1 Co-activator (AID 2283353).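 Note: actives raise the signal above DMSO so potency reflects increased AR and SRC-1 complex.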 Summed up:
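Sixteen-hour cell assay: Venus halves fused to AR and SRC-1 in HEK293T report binding. Images at 488/635 nm give an N/C ratio in the 488 nm channel over ≥400 cells, analysed as signal increase over DMSO.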

The target is the same in test [5]. Description: OT_AR_ARSRC1_0480: Odyssey Thera (OT) 8-hour HEK293T Protein-Complementation Assay for Androgen Receptor/SRC-1 Co-activator (AID 2283354).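 Note: hits raise the complementation signal above DMSO so AC50 marks enhancers.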 Summed up: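 After 8 h dosing, stably expressing HEK293T cells with split-Venus AR/SRC-1 fusions were imaged (488, 635nm). The 488nm N/C ratio per image gave the endpoint, analysed in the positive direction against DMSO.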

Test [6] concerns the target Nuclear receptor subfamily 1 group I member 2 (Homo sapiens) (UniProt O75469). Description: NVS_NR_hPXR: NovaScreen (NVS) Nuclear Receptor Binding Assay for human Pregnane X Receptor (PXR) (AID 2283365).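 Note: a drop in FRET signal versus DMSO baseline means the compound binds.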 The method, boiled down: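 Human PXR protein, cell-free; compound added, incubated 2 h, TR-FRET read. Signal decrease vs DMSO = binding. Screened 25 uM duplicate, actives re-run as dilution series.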

Test [7] addresses Peroxisome proliferator-activated receptor gamma (Homo sapiens) (UniProt P37231). Description: NVS_NR_hPPARg: NovaScreen (NVS) Nuclear Receptor Binding Assay for human Peroxisome Proliferator-activated Receptor gamma (PPARg) (AID 2283370). The method, boiled down: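 Chemicals were tested first in duplicate at 25 uM, then in concentration series if active. Binding to cell-free PPARg protein was measured by fluorescence polarization after 2 h, with loss of signal scored against DMSO.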

Test [8] has as its target rat Mineralocorticoid Receptor (MR), Nr3c2 (gene 25672) (UniProt P22199). Description: NVS_NR_rMR: NovaScreen (NVS) Nuclear Receptor Binding Assay for rat Mineralocorticoid Receptor (MR) (AID 2283355). The method, boiled down: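 Single-concentration duplicate screen (25 uM) of radioligand binding in adrenalectomized rat brain supernatant; scintillation detection 24 h after dosing. Positive and negative controls ran on each plate, and confirmed actives went to concentration-response.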

Test [9] concerns the target human Thyroid Receptor Alpha (TRa), THRA (gene 7067) (UniProt P10827). Description: NVS_NR_hTRa_Antagonist: NovaScreen (NVS) Nuclear Receptor Binding Assay for human Thyroid Receptor Alpha Antagonism (TRa) (AID 2283362).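 Note: activity is loss of signal relative to DMSO baseline.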 The method, boiled down:
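Extracted protein, cell-free; 1 h incubation after dosing; AlphaLISA chemiluminescence binding readout. DMSO = baseline/neg ctrl; signal loss = activity. Primary: duplicate, 25 uM; secondary: conc. series on actives.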

Test [10] addresses Glucocorticoid receptor (Homo sapiens) (UniProt P04150). Description: NVS_NR_hGR: NovaScreen (NVS) Nuclear Receptor Binding Assay for human Glucocorticoid Receptor (GR) (AID 2283363).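 For AC50: activity is loss of specific radioligand binding signal relative to DMSO.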 The method, boiled down:
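Single-readout cell-free binding: radioligand plus extracted receptor, 16-hour dosing, filter radiodetection; 25 uM duplicate primary, concentration series secondary.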

Test [11] has as its target guinea pig Sigma Receptor, Non-selective Binding, SIGMAR1 (gene 100135589) (UniProt Q60492). Description: NVS_OR_gSIGMA_NonSelective: NovaScreen (NVS) Nuclear Receptor Binding Assay for guinea pig Sigma Receptor, Non-selective Binding (AID 2283367). The method, boiled down: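 Test chemicals were screened in duplicate at 25 uM, then in concentration series if active, against radioligand binding to guinea pig brain membranes; filtration and scintillation counting at 1 h measured remaining bound ligand.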

Test [12] deals with human Dopamine Transporter (DAT), SLC6A3 (gene 6531) (UniProt Q01959). Description: NVS_TR_hDAT: NovaScreen (NVS) Transporter Assay for human Dopamine Transporter (DAT) (AID 2283374).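 Note: activity means loss of bound radioligand signal relative to DMSO.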 Summed up: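 Extracted human SLC6A3 protein incubated 1 h with radioligand and test chemical; bound fraction separated on filters and counted. Single 25 uM duplicate screen preceded concentration-response follow-up; positive and negative controls on every plate.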

Test [13] addresses human Norepinephrine Transporter (NET), SLC6A2 (gene 6530) (UniProt P23975). Description: NVS_TR_hNET: NovaScreen (NVS) Transporter Assay for human Norepinephrine Transporter (NET) (AID 2283377).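 For AC50: displacement of radioligand from human NET seen as loss of scintillation signal.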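 Note: cell-free membrane protein extracted from CHO cells expressing human NET.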 The method, boiled down: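 In this cell-free binding screen, chemicals at 25 uM (duplicate) compete with a radioligand for CHO-derived human NET over 1 hour, with filter-based radiodetection.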

The target of test [14] is human Peroxisome Proliferator-activated Receptor alpha (PPARa), PPARA (gene 5465) (UniProt Q07869). Description: NVS_NR_hPPARa: NovaScreen (NVS) Nuclear Receptor Binding Assay for human Peroxisome Proliferator-activated Receptor alpha (PPARa) (AID 2283359).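 Note: activity means loss of TR-FRET signal versus DMSO baseline.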 Summed up: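 One-hour incubation, cell-free extracted protein, TR-FRET binding readout; signal loss vs DMSO scored. Screen: 25 uM duplicates, confirmatory dose series for actives.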

In test [15] the target is PGR (gene 5241) (UniProt P06401). Description: NVS_NR_hPR: NovaScreen (NVS) Nuclear Receptor Binding Assay for human Progestron Receptor (PR) (AID 2283360).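 Note: active means loss of bound radioligand signal versus DMSO baseline.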 The method, boiled down:
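T47D lysate; tritiated or iodinated radioligand; scintillation count at 18 h. DMSO = negative control/baseline. Primary: 25 uM, duplicate. Secondary: concentration series for actives.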

The target of test [16] is Retinoic acid receptor alpha (Homo sapiens) (UniProt P10276). Description: NVS_NR_hRARa_Agonist: NovaScreen (NVS) Nuclear Receptor Binding Assay for human Retinoic Acid Alpha Receptor Agonism (RAR) (AID 2283361). The method, boiled down:
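Compounds screened at 25 uM, duplicate, then in concentration series if active. Detection: TR-FRET gain of signal versus DMSO after 2 h with cell-free extracted RARα.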

Inconclusive results are not listed. The source holds several records for some structures; these can differ, active in one and inactive in another. Calls of active or inactive are those of the source. Rule for the calls: active = hit-call score of the fitted dose curve at least 0.9, where 1 is the maximum; inconclusive = response in the unintended direction; inactive = score below 0.9.

T1 sequence (P03372 whole entry, looked up): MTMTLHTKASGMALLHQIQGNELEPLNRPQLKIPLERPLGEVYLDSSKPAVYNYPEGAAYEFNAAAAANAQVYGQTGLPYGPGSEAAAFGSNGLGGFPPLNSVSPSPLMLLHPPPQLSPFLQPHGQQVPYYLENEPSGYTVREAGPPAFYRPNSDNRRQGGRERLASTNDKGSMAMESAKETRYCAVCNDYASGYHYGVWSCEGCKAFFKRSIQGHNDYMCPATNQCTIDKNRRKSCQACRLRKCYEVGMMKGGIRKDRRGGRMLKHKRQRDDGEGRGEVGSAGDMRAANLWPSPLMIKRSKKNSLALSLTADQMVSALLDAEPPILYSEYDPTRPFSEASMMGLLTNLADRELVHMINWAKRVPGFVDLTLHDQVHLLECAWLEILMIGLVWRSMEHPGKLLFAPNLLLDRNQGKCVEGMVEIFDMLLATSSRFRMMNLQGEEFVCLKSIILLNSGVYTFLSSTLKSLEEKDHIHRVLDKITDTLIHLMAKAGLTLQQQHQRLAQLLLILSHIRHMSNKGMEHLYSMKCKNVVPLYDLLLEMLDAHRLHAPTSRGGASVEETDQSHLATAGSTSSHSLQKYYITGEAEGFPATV
T1 sequence (Q92731 whole entry, looked up): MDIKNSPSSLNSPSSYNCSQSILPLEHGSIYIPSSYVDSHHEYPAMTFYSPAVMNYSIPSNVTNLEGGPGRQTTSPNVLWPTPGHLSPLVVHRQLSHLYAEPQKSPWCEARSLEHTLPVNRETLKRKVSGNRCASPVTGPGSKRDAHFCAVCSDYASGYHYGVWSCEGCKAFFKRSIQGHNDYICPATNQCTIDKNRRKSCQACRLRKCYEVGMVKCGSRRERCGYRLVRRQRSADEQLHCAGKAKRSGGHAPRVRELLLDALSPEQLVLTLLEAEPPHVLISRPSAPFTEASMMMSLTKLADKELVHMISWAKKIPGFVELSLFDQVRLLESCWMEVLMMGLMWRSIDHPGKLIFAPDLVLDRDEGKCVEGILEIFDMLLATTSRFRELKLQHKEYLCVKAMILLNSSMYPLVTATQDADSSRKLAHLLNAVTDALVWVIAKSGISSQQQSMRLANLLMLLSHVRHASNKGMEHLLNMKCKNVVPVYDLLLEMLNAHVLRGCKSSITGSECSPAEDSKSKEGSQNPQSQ
Peroxisome proliferator-activated receptor gamma (Homo sapiens), sequence (P37231 whole entry, looked up): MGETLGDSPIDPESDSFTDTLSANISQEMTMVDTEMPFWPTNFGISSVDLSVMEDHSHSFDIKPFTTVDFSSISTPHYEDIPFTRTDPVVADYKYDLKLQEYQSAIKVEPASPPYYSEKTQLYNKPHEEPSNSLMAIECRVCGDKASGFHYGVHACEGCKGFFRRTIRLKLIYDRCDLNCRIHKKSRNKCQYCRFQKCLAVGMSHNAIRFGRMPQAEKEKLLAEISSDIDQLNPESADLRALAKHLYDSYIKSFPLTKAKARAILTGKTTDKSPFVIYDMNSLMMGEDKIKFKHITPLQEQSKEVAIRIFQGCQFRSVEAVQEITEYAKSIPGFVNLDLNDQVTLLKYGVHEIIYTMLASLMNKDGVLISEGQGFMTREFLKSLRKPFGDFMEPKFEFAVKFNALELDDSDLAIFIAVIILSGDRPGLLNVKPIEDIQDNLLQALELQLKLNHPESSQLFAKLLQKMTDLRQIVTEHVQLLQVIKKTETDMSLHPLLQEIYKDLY
Estrogen receptor beta (Homo sapiens), sequence (Q92731 whole entry, looked up, the tested form may be a part): as the sequence (Q92731 whole entry, looked up) above
human Peroxisome Proliferator-activated Receptor alpha (PPARa), PPARA (gene 5465), sequence (Q07869 whole entry, looked up): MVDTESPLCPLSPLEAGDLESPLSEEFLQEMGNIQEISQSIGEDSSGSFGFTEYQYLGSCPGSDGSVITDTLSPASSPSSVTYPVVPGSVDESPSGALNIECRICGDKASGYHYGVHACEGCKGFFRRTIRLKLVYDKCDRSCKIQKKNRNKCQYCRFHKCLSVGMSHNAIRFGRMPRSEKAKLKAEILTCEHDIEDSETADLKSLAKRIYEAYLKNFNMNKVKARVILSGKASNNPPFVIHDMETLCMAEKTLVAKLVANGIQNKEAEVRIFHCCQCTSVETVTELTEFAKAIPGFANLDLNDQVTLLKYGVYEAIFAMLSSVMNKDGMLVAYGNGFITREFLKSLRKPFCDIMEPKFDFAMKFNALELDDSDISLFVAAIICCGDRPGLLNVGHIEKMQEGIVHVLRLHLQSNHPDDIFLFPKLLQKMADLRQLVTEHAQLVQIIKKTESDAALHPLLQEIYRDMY
Nuclear receptor subfamily 1 group I member 2 (Homo sapiens), sequence (O75469 whole entry, looked up): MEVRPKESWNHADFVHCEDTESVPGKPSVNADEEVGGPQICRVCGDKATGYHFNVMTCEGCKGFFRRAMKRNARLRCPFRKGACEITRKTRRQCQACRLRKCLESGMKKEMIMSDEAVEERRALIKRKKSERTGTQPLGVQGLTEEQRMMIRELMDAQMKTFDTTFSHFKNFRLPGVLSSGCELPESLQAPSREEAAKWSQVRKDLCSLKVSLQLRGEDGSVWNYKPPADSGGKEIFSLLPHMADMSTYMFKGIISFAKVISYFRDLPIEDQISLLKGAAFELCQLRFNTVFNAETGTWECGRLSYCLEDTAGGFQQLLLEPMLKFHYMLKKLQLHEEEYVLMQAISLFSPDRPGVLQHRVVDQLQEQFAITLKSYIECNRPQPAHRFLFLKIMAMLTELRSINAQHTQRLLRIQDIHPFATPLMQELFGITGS
human Norepinephrine Transporter (NET), SLC6A2 (gene 6530), sequence (P23975 whole entry, looked up): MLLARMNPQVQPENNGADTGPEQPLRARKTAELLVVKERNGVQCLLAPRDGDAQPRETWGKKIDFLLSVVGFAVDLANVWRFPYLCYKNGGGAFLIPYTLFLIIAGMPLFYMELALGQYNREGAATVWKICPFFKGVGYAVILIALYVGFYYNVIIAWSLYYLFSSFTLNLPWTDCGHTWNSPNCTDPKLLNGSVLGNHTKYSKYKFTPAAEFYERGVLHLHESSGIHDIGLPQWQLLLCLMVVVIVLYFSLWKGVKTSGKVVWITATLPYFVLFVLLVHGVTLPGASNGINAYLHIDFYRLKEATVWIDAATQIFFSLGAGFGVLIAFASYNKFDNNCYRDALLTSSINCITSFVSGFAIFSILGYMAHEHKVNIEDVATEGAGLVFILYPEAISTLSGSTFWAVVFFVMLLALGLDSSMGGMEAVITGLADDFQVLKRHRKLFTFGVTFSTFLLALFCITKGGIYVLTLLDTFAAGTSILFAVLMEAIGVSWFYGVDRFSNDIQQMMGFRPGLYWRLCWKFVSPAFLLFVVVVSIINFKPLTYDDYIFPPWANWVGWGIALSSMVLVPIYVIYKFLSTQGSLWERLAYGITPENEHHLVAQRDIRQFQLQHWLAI
Glucocorticoid receptor (Homo sapiens), sequence (P04150 whole entry, looked up): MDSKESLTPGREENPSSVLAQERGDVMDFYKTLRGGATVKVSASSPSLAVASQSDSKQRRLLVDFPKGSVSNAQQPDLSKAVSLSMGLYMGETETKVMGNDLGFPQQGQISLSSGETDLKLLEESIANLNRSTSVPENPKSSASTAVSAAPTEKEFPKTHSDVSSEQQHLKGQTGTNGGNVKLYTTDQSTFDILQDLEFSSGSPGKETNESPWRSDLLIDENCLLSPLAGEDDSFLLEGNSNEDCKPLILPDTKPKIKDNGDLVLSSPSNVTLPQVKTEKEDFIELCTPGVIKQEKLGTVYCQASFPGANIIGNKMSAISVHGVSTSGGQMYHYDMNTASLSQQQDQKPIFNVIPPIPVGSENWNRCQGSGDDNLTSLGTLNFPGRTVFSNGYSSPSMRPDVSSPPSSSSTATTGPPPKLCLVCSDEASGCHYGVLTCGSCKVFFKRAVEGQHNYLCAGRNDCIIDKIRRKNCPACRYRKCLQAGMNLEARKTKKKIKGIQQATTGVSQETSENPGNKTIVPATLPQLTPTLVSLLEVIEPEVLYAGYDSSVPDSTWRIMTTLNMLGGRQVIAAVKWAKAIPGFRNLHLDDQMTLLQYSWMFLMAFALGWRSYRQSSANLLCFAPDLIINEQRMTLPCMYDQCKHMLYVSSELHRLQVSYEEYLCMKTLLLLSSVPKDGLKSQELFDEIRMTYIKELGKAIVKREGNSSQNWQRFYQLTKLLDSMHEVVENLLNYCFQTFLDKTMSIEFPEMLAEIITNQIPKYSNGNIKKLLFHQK
human Dopamine Transporter (DAT), SLC6A3 (gene 6531), sequence (Q01959 whole entry, looked up): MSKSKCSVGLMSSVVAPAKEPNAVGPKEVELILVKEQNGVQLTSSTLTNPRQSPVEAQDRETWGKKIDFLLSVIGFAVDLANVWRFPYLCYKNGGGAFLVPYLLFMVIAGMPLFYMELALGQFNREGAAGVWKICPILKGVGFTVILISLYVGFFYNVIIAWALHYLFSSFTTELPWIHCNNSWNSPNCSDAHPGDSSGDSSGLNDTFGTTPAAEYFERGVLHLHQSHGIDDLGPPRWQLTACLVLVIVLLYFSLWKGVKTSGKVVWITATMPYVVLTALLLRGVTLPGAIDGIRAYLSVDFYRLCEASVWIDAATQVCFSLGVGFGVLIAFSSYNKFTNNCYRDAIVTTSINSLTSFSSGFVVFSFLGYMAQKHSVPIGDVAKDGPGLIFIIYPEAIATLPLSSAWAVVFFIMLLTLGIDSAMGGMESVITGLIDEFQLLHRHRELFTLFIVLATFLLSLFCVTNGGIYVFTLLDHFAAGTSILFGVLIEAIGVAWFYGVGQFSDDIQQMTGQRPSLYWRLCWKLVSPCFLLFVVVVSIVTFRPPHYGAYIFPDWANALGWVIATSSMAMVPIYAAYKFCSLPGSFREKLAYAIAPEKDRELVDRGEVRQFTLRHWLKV
guinea pig Sigma Receptor, Non-selective Binding, SIGMAR1 (gene 100135589), sequence (Q60492 whole entry, looked up): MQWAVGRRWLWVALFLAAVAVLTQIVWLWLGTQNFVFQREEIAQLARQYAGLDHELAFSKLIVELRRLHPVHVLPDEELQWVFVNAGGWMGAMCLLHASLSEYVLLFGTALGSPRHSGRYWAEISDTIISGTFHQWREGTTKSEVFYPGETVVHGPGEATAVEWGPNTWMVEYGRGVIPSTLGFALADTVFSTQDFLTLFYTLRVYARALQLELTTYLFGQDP

Take `C=CC(=O)NC(C)(C)CS(=O)(=O)O`: the outcome in test [1], in [2] and in test [3] was inactive.
For the compound `CC(C)(C)c1ccc(N)cc1`, the outcome in test [1], in [2] and in [3] was inactive.
On to `c1c[nH]cn1`, for which the outcome in test [1] and in test [2] was inactive.
Consider `CC(C)(C)c1ccc(OC(=O)c2ccccc2O)cc1`, for which the AC50 (commonly the concentration giving half of the maximal activity seen) in test [1] is 58.9 µM (active); in test [2], 55.2 µM (active). Further, the result in [3] was inactive.
`CC1=CC[C@H]2C[C@@H]1C2(C)C`: the outcome in [1], in test [2] and in test [3] was inactive.
Consider `O=c1cc(-c2ccccc2)oc2ccccc12`, for which the result in test [1], in test [4], in test [5], in test [3], in test [6] and in test [7] was inactive. Besides, the AC50 in [2] was 57.3 µM (active).
Take `CCCCCCCOC(=O)CCC`: the result in test [1], in [8], in test [2] and in [3] was inactive.
Take `Cc1ccc(N/N=c2\c(=O)cc/c(=N/Nc3ccc(S(=O)(=O)O)cc3)c2=O)c(C)c1`: the outcome in test [1], in [2] and in test [3] was inactive. Moreover, the AC50 in [9] was 18.6 µM (active); in test [6], 2.79 µM (active); in [7], 16 µM (active).
Regarding `CCCCCCCCCCCCCCCC[N+](C)(C)CC`, the AC50 was 2.81 µM (active) in test [10], 1.23 µM (active) in test [11], 1.82 µM (active) in test [12] and 2.32 µM (active) in test [13].
As for `Cc1ccc(C(C)(C)C)cc1`, in [14], the outcome was inactive.
As to `CCCCCCCCCCOS(=O)(=O)O`, in test [7], the AC50 is 15.6 µM (active) and the compound was classed as inactive.
`CC(C)=CC1CC(C)CCO1` (configuration not stated): the outcome in [12] was inactive.
Turning to `S=C(NC1CCCCC1)NC1CCCCC1`, the AC50 in [11] is 5.93 µM (active).
In the case of `O=C(C(Cl)Cl)N1CCOC12CCCCC2`, the outcome in [2], in test [3] and in [7] was inactive.
Turning to `CC(C)(C)c1n[nH]c(=O)n(N)c1=O`, the concentration at half-maximal activity (AC50) in test [15] is 0.131 µM (active).
For the compound `CC(=O)OC(C)C`, the result in test [2], in [3], in test [6] and in test [7] was inactive.
In the case of `OCCCS`, the outcome in test [15] was inactive.
Consider `O=[N+]([O-])c1ccc(CO)cc1`, for which the call in test [13] was inactive.
Consider `CCCCCCCC[N+](C)(CCCCCCCC)CCCCCCCC`, for which the outcome in test [1] and in [10] was inactive. The AC50 was 6.9 µM (active) in test [14] and 4.37 µM (active) in test [16].
For the compound `CCCCCCCC/C=C\CCCCCCCC(=O)O`, in test [3], the compound was called inactive. The AC50 in test [14] is 8.82 µM (active); in test [7], 25 µM (active).
